Compound activity deposited in PubChem by National Center for Advancing Translational Sciences (NCATS).
G9a inh = qHTS Assay for Inhibitors of Histone Lysine Methyltransferase G9a; actives 8.8% (n = 350,000); Histone-lysine N-methyltransferase EHMT2 (Homo sapiens), Q96KQ7; G9a H3K9 monomethylation, AlphaScreen, 2 h; Potency, µM (doses to about 102 µM), for the others: at the top dose activity, negative = inhibition, most hits filed as inhibitors; note: potency is the fitted concentration of half-maximal effect; % is set by controls: 0 for no effect and ±100 for the full control effect; nearly all actives have a fitted effect of over 75% in size
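Quantitative HTS format: methyltransferase activity on a biotin-tagged H3K9 peptide is measured by AlphaScreen, using a rabbit anti-monomethyl-H3K9 antibody with streptavidin donor and anti-IgG acceptor beads. Final levels are 20 nM enzyme, 500 nM peptide, 20 uM SAM; 2 h RT.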
LMNA splice mod = qHTS Assay for Modulators of Lamin A Splicing. HeLa LMNA splicing GFP/RFP minigene ratio, 48 h. Potency, µM (top dose mostly 46.1 µM), for the others: top-dose ratio change, negative = inhibition, most hits filed as inhibitors. actives 0.01% (n = 200,000). AID 1487, 2009; active = well fitted inhibition curve with a large enough effect in the signal ratio, with a control signal flat, not every such curve was filed as active; inconclusive = small, poorly fitted or top-dose-only effect, or effect the other way, or a change in a side signal; the % refers to the signal ratio; note: potency is the fitted concentration of half-maximal effect; % is set by controls: 0 for no effect and ±100 for the full control effect
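Read-out is the ratio of GFP to DsRed2 object intensity, acquired by 488 nm laser-scanning cytometry on HeLa lamin A-EGFP minigene reporter cells. Compound incubation 48 hrs at 37 °C in Opti-MEM with 2% FBS; DMSO 0.5% final.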
ALDH1A1 block = qHTS Assay for Inhibitors of Aldehyde Dehydrogenase 1 (ALDH1A1) | Potency, µM (highest dose often 75.3 µM), for inactives: at the highest dose activity, negative = inhibition, most hits filed as inhibitors | actives 7.3% (n = 220,000) | Aldehyde dehydrogenase 1A1 (Homo sapiens), P00352 | Purified ALDH1A1, NADH fluorescence, propionaldehyde substrate; active = well fitted inhibition curve with a large enough effect, not every such curve was filed as active; inconclusive = small, poorly fitted or top-dose-only effect, or another doubt; inactive = no such curve, though single readings can be large or run the other way;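 note: potency is the fitted concentration of half-maximal effect; plate controls were no enzyme wells and a reference inhibitor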
Target sequence (P00352 whole entry, looked up): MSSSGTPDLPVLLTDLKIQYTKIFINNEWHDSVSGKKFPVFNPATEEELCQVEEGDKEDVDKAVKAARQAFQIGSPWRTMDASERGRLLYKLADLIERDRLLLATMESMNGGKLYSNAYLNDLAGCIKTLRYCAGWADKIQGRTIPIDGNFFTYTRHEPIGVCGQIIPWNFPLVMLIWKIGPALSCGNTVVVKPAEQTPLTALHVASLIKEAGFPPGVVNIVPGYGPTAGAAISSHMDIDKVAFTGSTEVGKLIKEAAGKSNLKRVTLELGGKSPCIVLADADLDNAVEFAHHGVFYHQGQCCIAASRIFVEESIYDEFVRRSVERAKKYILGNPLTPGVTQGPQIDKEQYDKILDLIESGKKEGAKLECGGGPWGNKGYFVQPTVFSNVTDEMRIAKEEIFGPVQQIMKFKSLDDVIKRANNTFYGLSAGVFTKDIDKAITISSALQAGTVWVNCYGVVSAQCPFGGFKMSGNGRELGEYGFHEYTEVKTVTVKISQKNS
KDM4E inh = qHTS Assay for Inhibitors of Human Jumonji Domain Containing 2E (JMJD2E) | Lysine-specific demethylase 4E (Homo sapiens), B2RXH2 | JMJD2E catalytic domain, FDH-coupled NADH fluorescence (FDH is formaldehyde dehydrogenase) | Potency, µM (top dose mostly 57.1 µM), for inactives: top-dose activity change, negative = inhibition, usual class: inhibitors | actives 1.6% (n = 230,000); active = well fitted inhibition curve with a large enough effect, not every such curve was filed as active; inconclusive = small, poorly fitted or top-dose-only effect, or another doubt; inactive = no such curve, though single readings can be large or run the other way;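 note: potency is the fitted concentration of half-maximal effect; 0% = wells with enzyme and -100% = buffer wells without enzyme; nearly all actives have a fitted effect of over 50% in size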
Target sequence (B2RXH2 1-337 limits assumed): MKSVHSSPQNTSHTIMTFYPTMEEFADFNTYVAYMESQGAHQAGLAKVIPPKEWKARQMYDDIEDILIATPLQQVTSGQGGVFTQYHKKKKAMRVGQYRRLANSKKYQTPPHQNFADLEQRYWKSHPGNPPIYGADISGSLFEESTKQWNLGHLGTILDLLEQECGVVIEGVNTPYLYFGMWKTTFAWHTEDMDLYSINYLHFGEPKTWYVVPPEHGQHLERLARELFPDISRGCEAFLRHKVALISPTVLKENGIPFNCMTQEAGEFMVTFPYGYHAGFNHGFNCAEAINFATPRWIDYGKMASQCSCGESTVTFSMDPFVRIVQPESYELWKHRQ
miR-21 reporter = qHTS Assay for Modulators of miRNAs and/orActivators of miR-21. AID 2288, 2010. 340,000 tested, under 10 active. HeLa miR-21 FLuc reporter, luciferase, 48 h. Potency, µM (titrated, usually from 38.3 µM), for inactives: at the top dose activity change, positive = activation, most hits filed as activators;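 note: % of control where 0% means no effect; miR-21 action dims this reporter so a rising signal means less miR-21 action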
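Compounds were titrated across several concentrations (up to approximately 40 uM) and incubated 48 hours with HeLa miR-21-FLuc reporter cells (miR-21 target sequence downstream of FLuc, endogenous miR-21). Readout was firefly luciferase luminescence after lytic detection reagent.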
Sfp PPTase inh = qHTS Assay for Inhibitors of Bacillus subtilis Sfp phosphopantetheinyl transferase (PPTase); Biochemical Sfp PPTase activity, qHTS; Potency, µM, for inactives: largest response in the series, negative = inhibition, hits mostly inhibitors; actives 3.5% (n = 310,000); AID 1490, 2009;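 note: the enzyme is Sfp with the accession as filed and its product quenches rhodamine fluorescence; potency is the fitted concentration of half-maximal effect; 0% = enzyme reaction without inhibitor and -100% = no enzyme wells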
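Reaction rates are the 30-min fluorescence difference (ex 525, em 598 nm) in wells containing 15 nM Sfp, 5 uM rhodamine-CoA and 12.5 uM BHQ-2-YbbR at pH 7.6 with 10 mM MgCl2.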
Numbers without * were called inactive; ? = inconclusive; / = no result given; [ ] = remark or other dose. Hits are enriched below; roughly 13% of the tested compounds scored in any of these assays. Unless noted, calls come from the whole dose curve; as a rule, active = well fitted curve in the direction sought with a large enough effect; inconclusive = small, poorly fitted or top-dose-only effect, or another doubt; inactive = no such curve, though single readings can be large; an effect the other way counts as inactive or inconclusive.

SMILES	G9a inh	LMNA splice mod	ALDH1A1 block	KDM4E inh	miR-21 reporter	Sfp PPTase inh
O=C1C(NS(=O)(=O)c2ccc(Br)cc2)=C(N2CCCCC2)C(=O)c2ccccc21	8.91µM*	/	/	/	-0.5%	-6.1%
Cc1ccccc1CSCC(Nc1ccc(C(=O)O)cc1[N+](=O)[O-])C(=O)O (configuration not stated)	-34.8%[59 µM]	-0.1%	15.8µM*	1.2%	-2.2%	13.7%
Cc1ccc(-n2c(=S)[nH]c3sc4c(c3c2=O)CCc2ccccc2-4)cc1	5.4%	?	-6.4%	1.3%	-1.4%	13.1%
COc1ccc(N2C(=O)CC(N3CCN(Cc4ccc5c(c4)OCO5)CC3)C2=O)cc1 (configuration not stated)	39.8µM*	17.4%[46 µM]	28.2µM*	-4.6%	-1.6%	-16.4%
C[C@@H](C(=O)Nc1ccc2ccccc2c1)[C@@H]1C[C@@]1(C)[C@@H](NC(=O)c1cnccn1)c1ccccc1	50.1µM*	?	15.3%	1.4%	-0.2%	6.6%
O=C(COC(=O)/C=C/c1ccccc1[N+](=O)[O-])NNC(=O)c1ccc(F)cc1	-30.5%	/	/	/	/	/
COc1ccccc1N1CCN(/N=C\c2ccccc2)CC1	-12.6%[0.501 µM]	/	/	/	-62.5%	5.9%
Cc1cc(=O)oc2cc(OCC(=O)NC3CCCCC3)ccc12	6.6%	/	/	/	-10.6%	0.1%
C=CCn1c(Cc2ccc(OC)cc2)nnc1SCc1nc2ccccc2c(=O)[nH]1	-7.5%[59 µM]	3.8%	-15.7%	-9.5%	-3.0%	-9.6%
Cc1ccc(CN(C(=O)COc2cccc([N+](=O)[O-])c2)c2ccccn2)cc1	3.2%[59 µM]	?	/	/	-10.4%	/
CCOc1ccccc1CNC(=O)Cn1ncn2nc(-c3cccs3)cc2c1=O	?	/	/	/	-37.2%	/
COc1ccc(CNC(=O)Nc2ccc(C)c(C)c2)cc1	12.7%	/	4.7%	0.0%	-20.7%	-16.2%
N#CCSc1nc2c(cc1C#N)CCCC2	25.1µM*	?	-1.9%	?	-39.1%	?
COc1ccccc1CNc1nc(-c2ccco2)nn1S(=O)(=O)c1ccc(C)cc1	?	?	/	/	-41.8%	/
CCOC(=O)c1ccccc1NC(=O)COC(=O)CC(C)(C)CC1=NS(=O)(=O)c2ccccc2N1	-2.1%[59 µM]	-26.4%[46 µM]	/	/	?	/
Cc1ccc([N+](=O)[O-])cc1NC(=O)c1ccoc1C	-3.2%[59 µM]	10.0%	20µM*	-5.0%	-38.1%	-15.8%
CC(=O)Nc1ccc(S(=O)(=O)Nc2ccccc2C(=O)N2CCCCC2)cc1	6.3%[12.7 µM]	/	/	/	2.3%	17.0%
CCc1nnc(SCc2nc(-c3ccccc3)oc2C)c2cc3sccc3n12	-9.8%[59 µM]	/	/	/	-1.4%	/
Cc1ccc(C(=O)CSc2nnc(-c3cccs3)n2C)o1	50.1µM*	2.9%	?	-10.0%	-10.4%	-3.9%
CCN(CC)C(=O)c1cc([N+](=O)[O-])cc2c1-c1ccc([N+](=O)[O-])cc1C2=C(C#N)C#N	50.1µM*	/	/	?	-4.5%	70.8µM*
CC1(C)Cc2cccc(OCC(=O)NCc3cccs3)c2O1	5.5%	/	/	/	/	/
COc1ccc(/C=N\NC(=O)c2ccc(F)cc2)cc1COc1ccccc1C(N)=O	35.5µM*	/	/	/	-4.0%	4.3%
Cc1ccc2nc(/C(C#N)=C\c3ccc(N4CCCCC4)c([N+](=O)[O-])c3)[nH]c2c1	14.1µM*	?	?	-15.0%	15.8%	-8.1%
Cc1cc(C(=O)CSc2nnnn2C)c(C)n1Cc1ccco1	?	/	28.2µM*	0.0%	-52.4%	-4.6%
CCC1(c2ccc(F)cc2)NC(=O)N(CC(=O)NCc2ccccc2Cl)C1=O (configuration not stated)	24.4%[2.33 µM]	/	/	/	2.3%	13.0%
SMILES	G9a inh	LMNA splice mod	ALDH1A1 block	KDM4E inh	miR-21 reporter	Sfp PPTase inh
C[C@@H](C(=O)Nc1ccc2ccccc2c1)[C@@H]1C[C@@]1(C)[C@@H](NC(=O)c1ccncc1Cl)c1ccccc1	/	/	-0.5%	-6.0%	/	6.9%
O=S1(=O)N=C(Nc2nncs2)c2ccccc21	2µM*	0.0%	?	?	-0.8%	50.1µM*
CCCn1nc(C(=O)Oc2ccc3c(C)cc(=O)oc3c2)c2ccccc2c1=O	14.1µM*	-7.7%	?	?	-1.4%	-1.8%
CCc1ccc(N2CC(C(=O)Nc3nccs3)CC2=O)cc1 (configuration not stated)	-2.4%[59 µM]	?	?	-0.8%	4.1%	-6.1%
Cc1cccc(OCCc2c(C)[nH]c(=S)[nH]c2=O)c1	?	21.1%[9.22 µM]	17.8µM*	6.9%	26.4%	-2.4%
Cc1cc(C(=O)CSc2nnnn2-c2ccc(O)cc2)c(C)n1C	?	/	15.8µM*	-14.5%	-38.5%	-6.2%
FC(F)(F)c1ccccc1-c1nccc(NCCN2CCOCC2)n1	0.7%[0.501 µM]	-1.1%	14.9%	/	/	?
Cc1cccc(NC(=O)CSC2=NN3CCCC(=O)N=C3S2)c1C	3.7%	/	31.6µM*	16.7%	9.1%	3.7%
Cc1cccc(C)c1NC(=O)Cc1cccs1	10.9%	/	/	/	-1.7%	12.8%
O=C(NNC(=S)NC1CCCCC1)c1sc2ccccc2c1Cl	-27.2%[59 µM]	?	22.4µM*	5.8%	-10.7%	-3.7%
CCC(ONc1ccccc1C(F)(F)F)(C(=O)NN(C)C)c1ccccc1 (configuration not stated)	-17.1%[2.33 µM]	/	/	/	/	/
O=C1/C(=C/c2ccco2)SC(=S)N1CCC(=O)N1CCCCC1CCO (configuration not stated)	44.7µM*	/	/	/	-9.5%	50.1µM*
O=C1/C(=C\c2cccc(O)c2)SC(=S)N1Cc1ccccc1	-10.6%[0.501 µM]	/	/	/	8.0%	-6.0%
CCOC(=O)CC1C(=O)NCCN1C(=O)c1cc2c(=O)n3cccc(C)c3nc2s1 (configuration not stated)	?	-9.5%	?	?	-12.1%	8.2%
COc1ccc(/C=N\N2CCN(Cc3ccccc3Cl)CC2)cc1	12.6µM*	/	/	/	-0.9%	79.4µM*
CCOc1ccc(NS(=O)(=O)c2ccc(NC(C)=O)c(OC)c2)cc1	2.4%	0.3%	5.01µM*	11.7%	-0.7%	13.5%
O=C(Nc1c(Cl)cccc1Cl)C1CCN(C(=O)c2cccs2)CC1	-8.7%	/	/	/	-0.2%	12.3%
CCOc1ccc(N2C(=O)CC(SCc3nc4ccccc4[nH]3)C2=O)cc1 (configuration not stated)	/	/	4.47µM*	-23.8%	-6.6%	-25.5%
CCc1ccc2[nH]c(=O)c(CN(Cc3nnnn3C3CCCC3)C3CCCCC3)cc2c1	-8.6%[59 µM]	-0.8%	14.1µM*	?	-13.1%	-2.3%
